PubChem BioAssay (NCATS)
Results filed as inconclusive are left out. Activity calls are given as the source filed them. The call rests on the fitted dose curve; in most records, active means well fitted curve in the direction sought with a large enough effect; inconclusive means small, poorly fitted or top-dose-only effect, or another doubt; inactive means no such curve, though single readings can be large; an effect the other way counts as inactive or inconclusive.

Experiments:
[1] = Cell Viability - LYMP2-005 (AID 967); further: series mostly up to about 92 µM
In short: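 LYMP2-005 human lymphoblastoid cells (2500/well) were treated with compounds for 24 h at 37 C. Intracellular ATP was then measured by CellTiter-Glo luminescence after 30 min at room temperature. AC50 values came from Hill-equation fits of qHTS concentration-response data.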

[2] = Cell Viability - LYMP2-009 (AID 968); further: series mostly up to about 92 µM; nearly all actives have a fitted effect of over 55% in size
[3] = Cell Viability - LYMP2-011 (AID 969); further: nearly all actives have a fitted effect of over 60% in size
In short: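 Human lymphoblastoid cells (2500/well) were plated in complete medium, preincubated 5 hr at 37 C, then exposed to compounds for 24 hr at 37 C. Intracellular ATP was read by CellTiter-Glo luminescence, and AC50 came from Hill-equation concentration-response fits.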

[4] = Cell Viability - LYMP2-013 (AID 970); further: series mostly up to about 92 µM; nearly all actives have a fitted effect of over 55% in size
In short: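 Human lymphoblastoid cells, 2500/well, were preincubated 5 hr at 37 C, then treated with compounds for 24 hr at 37 C in complete medium. Intracellular ATP was read by CellTiter-Glo luminescence; AC50 from Hill-equation fits of concentration-response data.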

[5] = Cell Viability - LYMP2-015 (AID 971); further: nearly all actives have a fitted effect of over 55% in size
In short: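 Human lymphoblastoid cells (2500/well) in complete medium were preincubated 5 hr at 37 C, then compound-treated 24 hr at 37 C. Intracellular ATP was read by CellTiter-Glo luminescence after 30 min at room temperature; AC50 came from Hill-equation concentration-response fits.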

[6] = Cell Viability - LYMP2-017 (AID 972); further: series mostly up to about 92 µM; nearly all actives have a fitted effect of over 55% in size
In short: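 Human lymphoblastoid cells (2500/well) were seeded in complete medium, held 5 hr at 37 C, then exposed to compounds for 24 hr at 37 C. Intracellular ATP was read by CellTiter-Glo luminescence after 30 min at room temperature, with AC50 values from Hill-equation fits.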

[7] = Cell Viability - LYMP2-019 (AID 973); further: nearly all actives have a fitted effect of over 55% in size
In short: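 Human lymphoblastoid cells were seeded at 2500 cells/well, preincubated 5 hr at 37 C, then exposed to compounds for 24 hr at 37 C in complete medium. Intracellular ATP was measured by CellTiter-Glo luminescence; AC50 from Hill fits.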

[8] = Cell Viability - LYMP2-021 (AID 974)
In short: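 Human lymphoblastoid cells (2500/well) were preincubated 5 hr at 37 C, then exposed to compounds for 24 hr at 37 C in complete medium. Intracellular ATP was read by CellTiter-Glo luminescence; AC50 came from Hill-equation fits of concentration-response data.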

[9] = Cell Viability - LYMP2-023 (AID 975)
In short: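 Human lymphoblastoid cells (2500/well) were preincubated 5 hr at 37 C, then exposed to compounds for 24 hr at 37 C in complete medium. Cellular ATP was read by CellTiter-Glo luminescence, and AC50 came from Hill-equation fits.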

[10] = Cell Viability - LYMP2-025 (AID 976); further: series mostly up to about 92 µM
In short: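 Human lymphoblastoid LYMP2-025 cells (2500/well) were pre-incubated 5 hr at 37 C, then treated with compounds for 24 hr at 37 C in complete medium. Viability was read as intracellular ATP by CellTiter-Glo luminescence; AC50 from Hill fits.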

[11] = Cell Viability - LYMP2-002 (AID 977); further: series mostly up to about 92 µM
In short: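 Cytotoxicity is scored as concentration-dependent loss of cellular ATP in a human lymphoblastoid line after 24 hr compound treatment at 37 C. AC50 is obtained by modelling concentration-response data with the Hill equation.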

[12] = Cell Viability - LYMP2-007 (AID 979);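 further: cells exposed to compound for 24 h before reading; nearly all actives have a fitted effect of over 60% in size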
In short: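 Human lymphoblastoid cells (2500/well) were plated in complete medium, incubated 5 hr at 37 C, then exposed to compounds for 24 hr at 37 C. Intracellular ATP was read by CellTiter-Glo luminescence after 30 min at room temperature; AC50 from Hill fits.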

[13] = Cell Viability - LYMP2-008 (AID 980); further: nearly all actives have a fitted effect of over 60% in size
In short: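 Human lymphoblastoid cells (2500/well) were plated, held 5 hr at 37 C, then exposed to compounds for 24 hr at 37 C in complete medium. Intracellular ATP was read by CellTiter-Glo luminescence; AC50 from Hill-fitted concentration-response.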

[14] = Cell Viability - LYMP2-010 (AID 981); further: nearly all actives have a fitted effect of over 55% in size
In short: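 Human lymphoblastoid LYMP2-010 cells (2500/well) were preincubated 5 hr at 37 C, then exposed to compounds for 24 hr at 37 C in complete medium. Intracellular ATP was measured by CellTiter-Glo luminescence after 30 min at room temperature; AC50 from Hill-fitted concentration-response.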

[15] = Cell Viability - LYMP2-012 (AID 982)
[16] = Cell Viability - LYMP2-014 (AID 983); further: series mostly up to about 92 µM; nearly all actives have a fitted effect of over 50% in size
In short: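 Human lymphoblastoid cells (2500/well) were pre-incubated 5 hr at 37 C, then exposed to compounds in complete medium for 24 hr at 37 C. Intracellular ATP was read by CellTiter-Glo luminescence after 30 min at room temperature; AC50 from Hill fits.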

[17] = Cell Viability - LYMP2-016 (AID 984); further: nearly all actives have a fitted effect of over 55% in size
In short: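 Cytotoxicity was scored by luminescent ATP content (CellTiter-Glo) after 24 h compound exposure at 37 C of a human lymphoblastoid line at 2500 cells/well. Concentration-response data were fitted to the Hill equation for AC50.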

[18] = Cell Viability - LYMP2-018 (AID 985);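 further: compound exposure lasted 24 hr at 37 °C; nearly all actives have a fitted effect of over 50% in size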
In short: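 Human lymphoblastoid cells (2500/well) were pre-incubated 5 hr at 37 C, then exposed to compounds for 24 hr at 37 C in complete medium. Viability was read as intracellular ATP by CellTiter-Glo luminescence; AC50 values came from Hill-equation fits.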

[19] = Cell Viability - LYMP2-020 (AID 986)
In short: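 Human lymphoblastoid cells, 2500/well, were pre-incubated 5 hr at 37 C, then exposed to compounds for 24 hr at 37 C in complete medium. Intracellular ATP was read by CellTiter-Glo luminescence, and AC50 was derived by Hill fitting of concentration-response data.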

[20] = Cell Viability - LYMP2-022 (AID 987); further: nearly all actives have a fitted effect of over 55% in size
In short: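 Human lymphoblastoid cells, 2500/well, preincubated 5 hr at 37 C, then exposed to compounds over a concentration range for 24 hr at 37 C in complete medium. Viability read as intracellular ATP by CellTiter-Glo luminescence after 30 min at room temperature; AC50 from Hill fits.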

Measured: outcome

CC(=O)OCC(COC(C)=O)OC(C)=O
inactive: [1] | [2] | [3] | [4] | [5] | [6] | [7] | [8] | [9] | [10] | [11] | [12] | [13] | [14] | [15] | [16] | [17] | [18] | [19] | [20]

CC1CC(OC(=O)c2ccccc2O)CC(C)(C)C1 (configuration not stated)
inactive: [1] | [2] | [3] | [4] | [5] | [6] | [7] | [8] | [9] | [10] | [11] | [12] | [13] | [14] | [15] | [16] | [17] | [18] | [19] | [20]

CCCCCC(N)=O
inactive: [1] | [2] | [3] | [4] | [5] | [6] | [7] | [8] | [9] | [10] | [11] | [12] | [13] | [14] | [15] | [16] | [17] | [18] | [19] | [20]

Cc1cc(=O)[nH]c(=S)[nH]1
inactive: [1] | [2] | [3] | [4] | [5] | [6] | [7] | [8] | [9] | [10] | [11] | [12] | [13] | [14] | [15] | [16] | [17] | [18] | [19] | [20]

O=C(c1ccccc1)C(O)c1ccccc1 (configuration not stated)
inactive: [1] | [2] | [3] | [4] | [5] | [6] | [7] | [8] | [9] | [10] | [11] | [12] | [13] | [14] | [15] | [16] | [17] | [18] | [19] | [20]

CCN(CC)C(=O)c1cccc(C)c1
inactive: [1] | [2] | [3] | [4] | [5] | [6] | [7] | [8] | [9] | [10] | [11] | [12] | [13] | [14] | [15] | [16] | [17] | [18] | [19] | [20]

Cc1cc(C)nc(NS(=O)(=O)c2ccc(N)cc2)n1
inactive: [1] | [2] | [3] | [4] | [5] | [6] | [7] | [8] | [9] | [10] | [11] | [12] | [13] | [14] | [15] | [16] | [17] | [18] | [19] | [20]

CC(=O)NS(=O)(=O)c1ccc(N)cc1
inactive: [1] | [2] | [3] | [4] | [5] | [6] | [7] | [8] | [9] | [10] | [11] | [12] | [13] | [14] | [15] | [16] | [17] | [18] | [19] | [20]

O=C1c2cccc(O)c2C(=O)c2c(O)cccc21
inactive: [1] | [2] | [4] | [8] | [12] | [13] | [19] | [20]

FC(F)(F)C(Cl)Br (configuration not stated)
inactive: [1] | [2] | [3] | [4] | [5] | [6] | [7] | [8] | [9] | [10] | [11] | [12] | [13] | [14] | [15] | [16] | [17] | [18] | [19] | [20]

Cc1c(N(C)C)c(=O)n(-c2ccccc2)n1C
inactive: [1] | [2] | [3] | [4] | [5] | [6] | [7] | [8] | [9] | [10] | [11] | [12] | [13] | [14] | [15] | [16] | [17] | [18] | [19] | [20]

O=C(O)CCCCC1CCSS1 (configuration not stated)
inactive: [1] | [2] | [3] | [4] | [5] | [6] | [7] | [8] | [9] | [10] | [11] | [12] | [13] | [14] | [15] | [16] | [17] | [18] | [19] | [20]

CC(=O)Nc1ccccc1
inactive: [1] | [2] | [3] | [4] | [5] | [6] | [7] | [8] | [9] | [10] | [11] | [12] | [13] | [14] | [15] | [16] | [17] | [18] | [19] | [20]

CCCCOC(=O)c1ccc(N)cc1
inactive: [1] | [2] | [3] | [4] | [5] | [6] | [7] | [8] | [9] | [10] | [11] | [12] | [13] | [14] | [15] | [16] | [17] | [18] | [19] | [20]

CCCCCCCC(=O)OCC(COC(=O)CCCCCCC)OC(=O)CCCCCCC
inactive: [1] | [2] | [3] | [4] | [5] | [6] | [7] | [8] | [9] | [10] | [11] | [12] | [13] | [14] | [15] | [16] | [17] | [18] | [19] | [20]

CCCC(O)C(CC)CO (configuration not stated)
inactive: [1] | [2] | [3] | [4] | [5] | [6] | [7] | [8] | [9] | [10] | [11] | [12] | [13] | [14] | [15] | [16] | [17] | [18] | [19] | [20]

CC(=O)Nc1cccc(O)c1
inactive: [1] | [2] | [3] | [4] | [5] | [6] | [7] | [8] | [9] | [10] | [11] | [12] | [13] | [14] | [15] | [16] | [17] | [18] | [19] | [20]

C=CCNC(N)=S
inactive: [1] | [2] | [3] | [4] | [5] | [6] | [7] | [8] | [9] | [10] | [11] | [12] | [13] | [14] | [15] | [16] | [17] | [18] | [19] | [20]

O=C1C(c2[nH]c3ccccc3c2O)=Nc2ccccc21
inactive: [1] | [2] | [3] | [4] | [5] | [6] | [7] | [8] | [9] | [10] | [11] | [12] | [13] | [14] | [15] | [16] | [17] | [18] | [19] | [20]

CC(=O)Nc1ccc(C(=O)O)cc1
inactive: [1] | [2] | [3] | [4] | [6] | [7] | [8] | [9] | [10] | [11] | [12] | [13] | [14] | [15] | [16] | [17] | [18] | [19] | [20]

Nc1ccc(S(=O)(=O)c2ccc(N)cc2)cc1
inactive: [1] | [2] | [3] | [4] | [5] | [6] | [7] | [8] | [9] | [10] | [11] | [12] | [13] | [14] | [15] | [16] | [17] | [18] | [19] | [20]

COc1ccc(O)cc1
inactive: [1] | [2] | [3] | [4] | [5] | [6] | [7] | [8] | [9] | [10] | [11] | [12] | [13] | [14] | [15] | [16] | [17] | [18] | [19] | [20]
